We go through 9 compounds from PubChem BioAssay (NCATS).

Results filed as inconclusive are left out. A number with no mark means an inactive call. Calls of active or inactive are those of the source. The call rests on the fitted dose curve; in most records, active means well fitted inhibition curve with a large enough effect; inconclusive means small, poorly fitted or top-dose-only effect; inactive means no such curve, though single readings can be large or run the other way.
On the % scale 0 is the no-effect control and ±100 the full control effect; potency means the concentration at half of the fitted maximal effect.

For the experiment, the system named is Zika virus NS2B-NS3 protease (unlinked complex). Briefly: Primary screen GU Rhodamine qHTS for Zika virus inhibitors: Unlinked NS2B-NS3 protease assay (AID 1347159). Further: nearly all actives have a fitted effect of over 60% in size. Conditions: Recombinant ZIKV NS2B-NS3 protease, Rhodamine110 substrate fluorescence; series mostly up to 107 µM; activity change, negative = inhibition: at the top concentration. The method in brief:
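A qHTS format was used, with compound concentrations ranging up to 114 microM. Each compound was preincubated with 25 nM NS2B-NS3 protease, and the substrate was then added at 1.5 microM. Curves were fitted with a 4-parameter Hill model.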
For the compound `Clc1ccc2c(c1)N=C(N1CCNCC1)c1ccccc1N2`, the “activity change, negative = inhibition” value is 21.4%.
Same read-out and setting: in the case of `COc1ccccc1N1CCN(CCN2C(=O)CC3(CCCC3)CC2=O)CC1` it was 37.5%; in that of `Cc1nn(-c2ccccc2)c(C)c1/C=N/N1CCN(Cc2ccccc2)CC1`, -18.4%.
For the compound `O=C1NC(=O)/C(=C/c2ccc3c(c2)OC(F)(F)O3)S1`, the Potency is 12.6 µM (active).
For the compound `N[C@@H](Cn1ccc(=O)c(O)c1)C(=O)O`, the activity change, negative = inhibition was 13% [at 11.5 µM].
Turning to `O=C1NC(c2cccc([N+](=O)[O-])c2)=CCN1c1ccccc1O`, the “activity change, negative = inhibition” value is 0% [at 32.5 µM].
The same measure, in the same setting: in the case of `Nc1ncnc2n[nH]c(Nc3ccc(F)cc3)c12` it was -24.4%.
For the compound `COc1cc(C(=O)OC(COCCC(C)C)CN2CCOCC2)cc(OC)c1OC` (centres undefined), the “activity change, negative = inhibition” value is 6.77%.
`O=[N+]([O-])c1ccc(-c2nc(-c3ccc(F)cc3)c(-c3ccncc3)[nH]2)cc1`: the Potency was 79.4 µM (active).
